# An excerpt weighted towards active compounds, which were near 3.4% of everything screened.
# PKM2 act: PKM2 (human) enzyme activation | purified PKM2, Kinase-Glo ATP luminescence, activation; response scale: 0% is enzyme alone, no compound | 260,000 compounds, 0.34% hits | Potency, µM (titrated, usually from 57.5 µM), inactives show at the top dose activation, usual class: activators | AID 1631; also: % is scaled to controls: 0 for no effect and ±100 for the full control effect; nearly all actives have a fitted effect of over 55% in size
#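 Purified hPK-M2 (>95% pure) converted ADP (0.1 mM final) to ATP with 0.5 mM PEP in 50 mM imidazole pH7.2, KCl, MgCl2, Tween 20, BSA; 1 h at room temperature. ATP detected by Kinase-Glo luminescence.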
# PLK1 PBD block: PLK1 (human) polo-box domain binding inhibition. AID 720504. Plk1 PBD binding of FITC phosphopeptide, fluorescence polarization. Potency, µM, for the others: max response, negative = inhibition, actives largely listed as inhibitors. P53350. 360,000 compounds, 2.8% hits; also: series mostly up to about 57 µM; % is scaled to controls: 0 for no effect and ±100 for the full control effect; nearly all actives have a fitted effect of over 65% in size
# Mito fusion yeast: blocks mitochondrial division or promotes mitochondrial fusion; S. cerevisiae fusion-defective mutant growth rescue, CellTiterGlo 48 h; Potency, µM (series often up to 46.1 µM), for the others: at the top dose growth rescue (activation), hits mostly activators; 320,000 compounds, 0.23% hits; also: % of control where 0% means no effect; nearly all actives have a fitted effect of over 45% in size
#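 Compounds are tested for their ability to restore growth of mitochondrial fusion-defective yeast strains at non-permissive 37C in YPEG medium over 48 hours. Viability is quantified by luciferase luminescence.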
# VDR inh: vitamin D3 receptor (human) inhibition; AID 504847; Potency, µM, inactives show max response, negative = inhibition, actives largely listed as inhibitors; VDR-SRC2-3 peptide fluorescence polarization, 2 h; 400,000 compounds, 0.93% hits; P11473; also: % is scaled to controls: 0 for no effect and ±100 for the full control effect
#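 Signal is fluorescence polarization, reporting how far test compounds block the interaction of VDR with the SRC2-3 coregulator peptide after a 2 h room-temperature incubation.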
# GCN5L2 inh: blocks human GCN5L2 histone acetyltransferase | Q92830 | GCN5L2 HAT assay, ThioGlo1 CoA-SH fluorescence | Potency, µM (highest dose often 58.9 µM), for inactives: top-dose activity change, negative = inhibition, most hits filed as inhibitors | 390,000 compounds, 0.21% hits | AID 504327; also: % is scaled to controls: 0 for no effect and ±100 for the full control effect
#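 ThioGlo1-coupled HAT assay: 20nM GCN5L2, 70uM acetyl-CoA, 75uM H3(1-25) peptide, pH 7.5. Fluorescence read at 340/540nm at start and after 20 min at room temperature.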
# GLS inh: inhibitors of human glutaminase (GLS). GLS enzymatic activity, qHTS titration. O94925. 410,000 compounds, 0.21% hits. Potency, µM (doses to about 45.5 µM), for inactives: at the top dose activity change, negative = inhibition, actives largely listed as inhibitors; also: % is scaled to controls: 0 for no effect and ±100 for the full control effect
#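 hKGA; 45 mM KH2PO4 pH 8.2 + 0.02% Tween-20; cpd via pin tool; 1 mM Gln soln; GluOx/HRP/Amplex Red; RT 30 min; fluor. t0 & final.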
# Active calls of the source: *; ? = inconclusive; . = not tested or not shown. Calls follow the shape of the dose curve; as a rule, active = well fitted curve in the direction sought with a large enough effect; inconclusive = small, poorly fitted or top-dose-only effect, or another doubt; inactive = no such curve, though single readings can be large; an effect the other way counts as inactive or inconclusive. Potency is read from the fitted curve at half-maximal effect.
SMILES,PKM2 act,PLK1 PBD block,Mito fusion yeast,VDR inh,GCN5L2 inh,GLS inh
O=C(CN1C(=O)CSc2ccccc21)Nc1ccc2c(c1)OCCO2,4%,27µM*,-2%,-10%,-10%,21%
CCOc1ccc(CC(=O)NCCS(=O)(=O)N2CCN(c3ccccc3OC)CC2)cc1,.,.,.,6%,2%,5%
CCOC(=O)C1CCN(C(=O)CC(NS(=O)(=O)c2ccc(OC)cc2)C(C)C)CC1 (stereo unspecified),-4%,3.8µM*,-6%,?,-1%,?
COc1ccc(/C=N/NC(=O)CN(c2ccc(OC)cc2)S(=O)(=O)c2ccccc2)cc1,4%,27µM*,-4%,-17%,-11%,33%
COc1cc(N=C2C(=O)N3c4c(cccc42)C(C)=CC3(C)C)cc(OC)c1,1%,-9%,4%,?,-5%,8%
Nn1c(SCC(=O)NCCC2=CCCCC2)nnc1-c1cccnc1,.,-5%,-6%,-8%,-29%,5%
O=C(CCCSc1ccccc1)Nc1nc(-c2ccco2)c(-c2ccco2)s1,18µM*,-17%,-6%,-19%,-24%,1%
COc1cc(CNc2ccc(N3CCCC3)cc2)ccc1OCc1ccccc1,-1%,-18%,4%,35µM*,40%,24%
Cc1ccc(C2CC(c3cccs3)=NN2S(=O)(=O)c2ccc(C)cc2)cc1 (stereo unspecified),0%,17%,18%,-8%,-3%,-23%
Cc1ccc(C(=O)Cn2cnc3ccccc3c2=O)cc1,-5%,30µM*,1%,-9%,0%,72%
COC(=O)c1nn(-c2ccc(OC)cc2)c(=O)cc1NN,-1%,-6%,2%,-7%,-11%,0%
Cc1ccc(NC(=O)c2sc(=S)n(-c3cc(C)ccc3F)c2N)cc1,3%,12µM*,-5%,89µM*,-18%,-21%
Cc1ccc(C(=O)Sc2cccccc2=O)cc1,.,2.7µM*,18%,20µM*,-28%,27%
Cn1c2c(c(=O)n(C)c1=O)C(C(F)(F)F)(C(F)(F)F)N=C(c1ccccc1Cl)N2,-2%,-7%,3%,-3%,-9%,-18%
CN(C)/C=N/c1nc2ncc(-c3ccc(Cl)cc3)c(/N=C/N(C)C)n2n1,.,27µM*,-1%,-8%,-1%,1%
Cc1c(C(=O)N2CCC(C(=O)Nc3ccc(F)cc3)CC2)sc2nc[nH]c(=O)c12,.,.,.,1%,15%,2%
COc1cc(C)cc(C(=O)C=Cc2ccccc2)c1O,.,?,.,?,.,-12%
CC(C)(C)CC(C)(C)n1nnnc1N,.,-6%,.,2%,.,6%
CCCCC(=O)Nc1c(C(=O)N2CCN(c3ccccc3F)CC2)oc2ccccc12,.,.,.,7%,-4%,2%
COc1ccc(NC(=O)CN(c2ccc([N+](=O)[O-])cc2)S(=O)(=O)c2ccccc2)cc1,-14%,-1%,9%,-6%,3%,0%
O=C1c2cc(Br)ccc2N(Cc2ccc(Br)cc2)S(=O)(=O)C1c1cc(Cl)c(Cl)cc1[N+](=O)[O-] (stereo unspecified),.,21µM*,.,-27%,?,0%
O=c1ccc2ccc(O)c(O)c2o1,.,.,23µM*,-24%,?,.
CC(Sc1nc(NCc2ccccc2)nc(N(C)C)n1)C(=O)Nc1ccccc1 (stereo unspecified),21%,-2%,9%,-6%,-25%,3%
COC(=O)c1cccc(-c2ccc(C(c3c(C)[nH][nH]c3=O)c3c(C)[nH][nH]c3=O)o2)c1,15%,24µM*,-5%,-27%,-3%,?
CSc1ncc2c(n1)-c1ccccc1N(Cc1ccccc1C)S2(=O)=O,.,.,.,0%,-5%,-7%
COc1ccc(Cc2nnc(NCCO)[nH]c2=O)cc1OC,.,6µM*,3%,?,7%,?

# Bioassay records as filed in PubChem.
